Shiga toxin inh: inhibitors of Shiga toxin in Vero cells; Vero cells, Shiga toxin protein synthesis inhibition reporter; inhibition, % at 38.7 µM; hit rate 9.2% among 290,000; in the data active means inhibition mostly above about 28%, no sharp cut-off; inactive means mostly below about 43%; further: 0% is about no effect
TbPYK inhibitor: blocks Trypanosoma brucei pyruvate kinase; Q57TT1; TbPYK enzyme, Kinase-Glo Plus ATP luminescence, 45 min; Potency, µM (titrated, usually from 76.8 µM), for the others: top-dose activity, negative = inhibition, actives largely listed as inhibitors; hit rate 0.12% among 410,000; AID 624173; further: potency means the concentration at half of the fitted maximal effect; on the % scale 0 is the no-effect control and ±100 the full control effect; nearly all actives have a fitted effect of over 50% in size
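ADP (130 uM final) triggers the TbPYK reaction after compound addition; incubation is 45 min at room temperature. Kinase-Glo Plus is then added and luminescence imaged. Normalized data are fitted to concentration-effect curves.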
LmPK inhibitor: inhibitors of Leishmania mexicana pyruvate kinase | Potency, µM (titrated, usually from 57.5 µM), for the others: top-dose activity change, negative = inhibition, hits mostly inhibitors | hit rate 0.37% among 290,000 | purified LmPK, Kinase-Glo ATP luminescence, 1 h | Q27686; further: potency means the concentration at half of the fitted maximal effect; on the % scale 0 is the no-effect control and ±100 the full control effect
Target sequence (Q27686 whole entry, looked up): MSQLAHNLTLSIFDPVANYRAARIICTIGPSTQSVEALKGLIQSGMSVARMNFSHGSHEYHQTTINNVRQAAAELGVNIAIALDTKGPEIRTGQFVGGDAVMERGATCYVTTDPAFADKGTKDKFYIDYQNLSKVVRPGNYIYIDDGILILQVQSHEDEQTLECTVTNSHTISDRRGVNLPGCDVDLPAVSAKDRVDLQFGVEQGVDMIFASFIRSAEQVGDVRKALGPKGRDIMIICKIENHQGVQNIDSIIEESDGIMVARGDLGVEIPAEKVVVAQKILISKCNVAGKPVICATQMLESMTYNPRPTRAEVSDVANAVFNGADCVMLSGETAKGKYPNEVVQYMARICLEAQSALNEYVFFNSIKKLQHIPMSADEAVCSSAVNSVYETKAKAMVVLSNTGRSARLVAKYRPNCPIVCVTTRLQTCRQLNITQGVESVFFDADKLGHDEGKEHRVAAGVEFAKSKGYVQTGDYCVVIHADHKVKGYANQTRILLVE
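Pyruvate kinase activity monitored as ATP production (luciferase luminescence). Conditions: 0.1 nM enzyme, 0.5 mM PEP, 0.1 mM ADP, 1 h, RT; normalized against uninhibited and no-enzyme wells.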
RE007 growth inh: less growth of the S. pombe RE007 Vpr strain | S. pombe RE007 Vpr strain, BacTiter-Glo ATP luminescence, 24 h | Potency, µM (series often up to 92.2 µM), inactives show at the top dose activity change, negative = less growth, usual class: inhibitors | hit rate 0.21% among 360,000 | AID 651644; active means well fitted falling curve with a large enough effect; inconclusive means small, poorly fitted or top-dose-only effect; inactive means no such curve, though single readings can be large or run the other way; further: potency means the concentration at half of the fitted maximal effect; on the % scale 0 is the no-effect control and ±100 the full control effect; nearly all actives have a fitted effect of over 50% in size
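Fission yeast strain RE007, carrying one chromosomally integrated HIV-1 vpr copy, was seeded at OD 0.01 in PMG+AL medium with 23 nL pinned compound. After 24 h at 30 °C and 99% humidity, viability was read by BacTiter-Glo luminescence.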
Cycloheximide cs: counter-screen hit for Shiga toxin inhibitors, cycloheximide | cell reporter, cycloheximide protein synthesis inhibition counterscreen | max response, % | hit rate 12% among 300,000 | AID 2314; in the data active means max response mostly above about 13%, no sharp cut-off; inactive means mostly below about 14%; further: read at 38.3 µM for the half of the compounds with a filed dose; 0% is about no effect
FBPA Giardia inh: inhibitors of Giardia lamblia fructose-1,6-bisphosphate aldolase. A8B2U2. purified Giardia FBPA. Potency, µM (titrated, usually from 59.6 µM), for inactives: top-dose activity, negative = inhibition, usual class: inhibitors. hit rate 0.71% among 290,000. AID 2451; further: potency means the concentration at half of the fitted maximal effect; on the % scale 0 is the no-effect control and ±100 the full control effect; nearly all actives have a fitted effect of over 55% in size
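40 nM FBPA preincubated 10 min at RT with compound (up to 57.5 uM final), then substrate plus GAPDH/TPI/NAD/arsenate coupling and diaphorase/resazurin added. Fluorescence read after 20 min at RT, 525/598 nm.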
Starred values were filed as active, the others as inactive; u = inconclusive; x = not tested or not shown; [ ] = dose if it differs, or a comment. This is one part of a sample in which hits are shown more often than they occur. Unless noted, the call rests on the fitted dose curve; in most records, active means well fitted curve in the direction sought with a large enough effect; inconclusive means small, poorly fitted or top-dose-only effect, or another doubt; inactive means no such curve, though single readings can be large; an effect the other way counts as inactive or inconclusive.

SMILES	Shiga toxin inh	TbPYK inhibitor	LmPK inhibitor	RE007 growth inh	Cycloheximide cs	FBPA Giardia inh
Cc1ccc(-c2cc(=O)c3ccccc3[nH]2)cc1	112*	1%	5%	-19%	29*	4%[136 µM]
COc1ccccc1Cc1c(-c2ccc(C#N)cc2)nc2ccc(C)cn12	x	2%	x	-22%	x	x
O=C(Nc1ccc2c(c1)OCO2)c1ccc(Cl)c(S(=O)(=O)N2CCOCC2)c1	39*	-2%	-7%	4%	16*	x
Cc1cc2nc3c(c(C(F)(F)F)n2n1)CCCC3	50	-19%	-2%	-9%	5	4%
COCCN1C(=O)CCC1(C)C(=O)NC1CCCCC1 (stereo unspecified)	x	0%	x	6%	x	x
Cc1ccccc1S(=O)(=O)NC(=O)C1(C)CCN1C(=O)CCc1cccs1 (stereo unspecified)	x	-8%	x	5%	x	x
Cc1nn(CCOc2ccccc2)c(=O)n1-c1ccc(Cl)cc1	76*	4%	9%	7%	30*	2%
CN(C)/C=N/NC(=O)c1ccc(Cl)cc1	11	2%	1%	3%	2	1%
Cc1cc2n(n1)SC(Nc1cccc3ccccc13)N2 (stereo unspecified)	52*	-6%	1%	3%	27*	-7%
O=[N+]([O-])c1ccc(CN2CCN(c3ccccc3)CC2)o1	x	6%	0%	-13%	-3	u
CCOC(=O)c1c(C)[nH]c(C)c1S(=O)(=O)N(C)CC(=O)NCc1ccc(Cl)cc1	x	1%	x	x	x	x
CCOC(=O)N1CCN(C(=O)C2CCC(=O)N(Cc3cccc(C(F)(F)F)c3)C2)CC1 (stereo unspecified)	-7	-3%	-6%	9%	-2	x
Cc1ccc(NC(=O)CCC(=O)NNC(=O)Nc2cccc(Cl)c2)c(C)c1	-7	-2%	8%	-2%	1	9%
CC(C)C(NC(=O)c1c(F)cccc1F)C(=O)N1CCN(c2ncccn2)CC1 (stereo unspecified)	x	0%	x	15%	x	x
O=C(CCc1cn(Cc2ccccc2F)c2ccccc12)NCc1ccc(Cl)cc1	x	3%	x	x	x	x
Cc1ccc(NC(=O)CNC(=O)N2CC(=O)Nc3ccccc32)cc1F	-4	-22%	3%	10%	-2	-2%
COc1cc(/C=N/N=C(\N)c2nonc2N)ccc1O	61*	-8%	-9%	5%	24*	3%
CCN(CC(=O)NCc1ccc(F)cc1)C(=O)C1CCN(S(=O)(=O)c2ccc(C(C)C)cc2)CC1	x	0%	x	-24%	x	x
CC(=O)N1CCc2cc(S(=O)(=O)C(C)CC(=O)NCc3ccco3)ccc21 (stereo unspecified)	x	1%	x	-8%	x	x
COc1ccc(-c2cc3nc(-c4ccccc4)cc(C(F)(F)F)n3n2)cc1	x	22%	x	x	x	x
Cc1cccc(C(=O)Oc2csc(=S)n2C(=O)c2cccc(C)c2)c1	-4	28µM*	-21%	-16%	-2	11%
Cc1ccc(Cn2ccc(NC(=O)c3cc(C)on3)n2)cc1	52	-1%	1%	-3%	29*	2%
Cc1ccc(NC(=O)/C(C#N)=C/c2ccc(C(C)C)cc2)cc1C	x	-7%	x	x	x	x
COc1cccc(OCCCCSc2ncccn2)c1	63	-18%	2%	u	26	5%
CC1(C)CC(=O)c2cc(C(=O)Nc3ccc(Br)cc3)c(=O)[nH]c2C1	x	-6%	x	x	x	x
SMILES	Shiga toxin inh	TbPYK inhibitor	LmPK inhibitor	RE007 growth inh	Cycloheximide cs	FBPA Giardia inh
COc1cc(NC(=O)c2ccco2)ccc1NC(=O)c1ccccc1Cl	41	34%	4%	41%	13*	1%
O=C(Cn1c(=O)oc2ccccc21)Nc1ccc(F)c(F)c1	6	3%	4%	3%	-2	10%
Cn1c(SCC(=O)Nc2ccc(Br)cc2)nc(O)cc1=O	19	4%	3%	1%	-3	6%
Oc1ccc(Br)cc1-c1cc(-c2ccco2)[nH]n1	42	-11%	0%	u	8	-2%
O=C(c1cc(Cl)ccc1OCc1ccccc1)N1CCOCC1	26	-6%	0%	61%	20*	12%
O=c1[nH]c(/C=C/c2ccccc2F)nc2ccccc12	71*	6%	-14%	-6%	34*	9%
Cc1cccc(NC(=O)c2cc3ccccc3o2)c1	95*	-10%	14µM*	-30%	50*	u
C#Cc1cccc(NC(=O)c2ccc3c(c2)C(=O)N(Cc2cccnc2)C3=O)c1	-12	-11%	-7%	-10%	39*	x
Cc1ccccc1-c1cc(C(=O)Nc2nc3c(s2)CCCC3)c2ccccc2n1	43	-9%	-4%	-3%	11	-2%
Cc1ccc(C)c(C(O)c2ncc(-c3cccc(C(F)(F)F)c3)[nH]2)c1 (stereo unspecified)	x	0%	x	3%	x	x
Cc1cc(/C=c2/sc3nc4ccccc4n3c2=O)c(C)n1-c1ccccn1	27	-20%	-12%	6%	67*	-7%
OC(c1ccccc1)(c1nc(-c2cc(F)cc(F)c2)cs1)C(F)(F)F (stereo unspecified)	x	-2%	x	u	x	x
O=C(CSc1ccc2nnc(CCNS(=O)(=O)c3ccccc3)n2n1)Nc1nc2ccccc2s1	-58	-7%	3%	7%	8	-2%
Cc1c(-c2nc(N)nc(Nc3ccccc3F)n2)oc2ccccc12	187*	-1%	-4%	-4%	57*	-3%
c1ccc(SCc2cc(-c3ccccc3)no2)cc1	82*	8%	-3%	6%	39*	0%
COc1ccc(C(=O)NCc2ccc(-c3nc4ccccc4s3)cc2)cc1	44	3%	0%	0%	44*	x
CC(NC(=O)Nc1cc(Cl)ccc1Cl)c1c(-n2cccc2)sc2c1CCCC2 (stereo unspecified)	x	-1%	x	x	x	x
Cc1nc2ccc(NC(=S)NC3CC3)cc2nc1C	8	-8%	6%	x	19*	u
CCOC(=O)N1CCN(C2CC(=O)N(c3ccc(Cl)c(Cl)c3)C2=O)CC1 (stereo unspecified)	-3	-7%	-2%	11µM*	-1	2%
Cc1nc(C)c(-c2csc(Nc3ccc(O)c(C(=O)O)c3)n2)s1	9	-6%	0%	-1%	-1	-29%
CSc1ccc(C2C(C(=O)c3ccco3)=C(O)C(=O)N2c2nnc(SC)s2)cc1 (stereo unspecified)	75*	-28%	10%	-13%	36*	x
CC(C)=CC(=O)Nc1ccc2c(c1)OCO2	68*	-23%	u	-10%	25*	-3%
O=C(Nc1ccc2c(c1)OCCO2)C1CCN(C(=O)c2ccc(Cl)cc2)CC1	48*	1%	1%	4%	30*	3%
Cc1cc(=O)n(CC(=O)NC(C)c2ccccc2)c2c1c(C)nn2C (stereo unspecified)	x	-1%	x	x	x	x
O=C(Cc1ccccc1)NCC(=O)Nc1cccc(Cl)c1	-3	8%	-14%	13%	-4	3%

High-throughput results as filed in PubChem BioAssay.
